Experimental data from PubChem BioAssay AID686978 (National Center for Advancing Translational Sciences (NCATS), 2013).
Where “and” joins values, the source holds several entries; their conditions need not be identical. Identical values can stand only once. In all, about 420,000 compounds went through this assay and about 64,000 (15%) were called active. Not shown: some 27% with an inconclusive outcome. Shown is part of a subset that was picked to be rich in actives. A number with no mark means an inactive call. Calls follow the shape of the dose curve; as a rule, active = well fitted inhibition curve with a large enough effect; inconclusive = small, poorly fitted or top-dose-only effect; inactive = flat fitted curve, though single readings scatter.

assay: qHTS for Inhibitors of human tyrosyl-DNA phosphodiesterase 1 (TDP1): qHTS in cells in absence of CPT; details: DT40 Tdp1-/- hTDP1 cells, no CPT, ATP luminescence, 48 h; series mostly up to 46.2 µM; activity change, negative = growth inhibition: at the top concentration; also: nearly all actives have a fitted effect of over 55% in size
Text: Human tyrosyl-DNA phosphodiesterase 1 (TDP1) is a novel repair gene, and we propose to use it as a new target for anticancer drug development. TDP1 is not an essential protein, but under treatment with topoisomerase I poison (camptothecin: CPT), TDP1 works as a critical factor for cell survival. To directly identify novel TDP1 inhibitors active in a cellular environment, we have knocked-out the Tdp1 gene in chicken DT40 cells (Tdp1-/-) and generated a complemented counterpart cells that contains a stable transfection of the human TDP1 gene (Tdp1-/-;hTDP1 cells). For the primary screen, Tdp1-/-;hTDP1 cells will be exposed to small molecules in the presence or absence of CPT, and their growth kinetics will be evaluated after 48 hours by measuring ATP activity. […] The hit compounds will then be evaluated in the presence or absence of CPT using Tdp1-/- cells. […] In tertiary assays, biochemical gel-based assays will be used to assess whether the hit compounds specifically target TDP1.
To this end, we have screened this cell line against the MLSMR in two primary screens. In one screen we add CPT and in the other we screen in the absence of CPT; this AID represents the screen where CPT was absent.
NIH Chemical Genomics Center [NCGC]
NIH Molecular Libraries Probe Centers Network [MLPCN]
Assay Submitter (PI): Yves Pommier, NCI
DT40-hTDP1 cells without 20 nM Camptothecin (add 20 microL of DMSO in 1 L of cell culture medium) were dispensed at 400 cells/5microL/well in tissue culture treated 1536-well white wall/solid bottom assay plates (Greiner Bio-One North America, NC, U.S.A.) using a Multidrop Combi 8 channel dispenser (Thermo Fisher, Waltham, MA, USA). 23 nL compounds and controls were transferred using the pin tool (Kalypsys, San Diego, CA, USA) to the assay plates. The assay plates were then incubated at 37 masculineC for a minimum 48 hr. Three microL of Cell Titer Glo solution was added to the plates and incubated at RT in dark for 30 min. Luminescence was read using ViewLux (Perkin Elmer) with 1 sec exposure slow speed, high gain and 2x binning.
% is scaled to controls: 0 for no effect and ±100 for the full control effect; potency is read from the fitted curve at half-maximal effect.

Compound | Potency | activity change, negative = growth inhibition [%]
Cn1cc(/C=C/c2nc3ccccc3c(=O)n2-c2ccccc2)c2ccccc21 | 8.2 µM (active) | –
CCc1nnc(NS(=O)(=O)c2ccc(N=Cc3c(O)n(-c4ccccc4)c(=O)[nH]c3=O)cc2)s1 | – | -5.93
ClC(Cl)(Cl)c1ccccc1 | – | 7.72
O=c1c2ccccc2nc(/C=C/c2ccc(F)cc2)n1-c1ccccc1O | 16.4 µM (active) | –
CCCN(C/C=C/I)C1CCc2ccc(O)cc2C1 (configuration not stated) | 20.6 µM (active) | –
CC12CN3CC(C)(CN(C1)C3c1cccs1)C2 (configuration not stated) | – | -6.5
Cc1ccc(NC(=O)N(Cc2ccc3c(c2)OCO3)C2CCN(Cc3ccccc3)CC2)cc1F | 23.1 µM (active) | –
Cc1ccccc1N1C(=O)NC(=O)/C(=C\c2cc(C)n(C)c2C)C1=O | – | 0.262
CCN(CC)C(=O)Oc1ccc(NC(=O)N2CCOCC2)cc1 | – | -9.37
Cc1cc(-c2ccc(N)c(C)c2)ccc1N | – | -2.65
CC1CCC(N(C)C2CCN(C)CC2)CC1 (configuration not stated) | – | -18.5
O=C(O)C1CSC(c2cccnc2)N1 (configuration not stated) | – | -11.6
O=c1c2ccccc2nc(-c2ccccc2)n1-c1ccccn1 | – | -2.29
Cc1ccc(S(=O)(=O)N(C)c2ccc(C(=O)NCC3(N(C)C)CCCCC3)cc2)cc1 | – | -11.7
CCOC(=O)CC(SP1(=S)OCC2(CCCCO2)C(C2CCCCO2)O1)C(=O)OCC (configuration not stated) | – | -23.8
Cc1nc2ccccn2c1P(=S)(N1CCCCC1)N1CCCCC1 | 18.4 µM (active) | –
CC(=O)c1ccc(S(=O)(=O)N2CCN(c3nc4c(C)c(C)ccc4cc3C#N)CC2)cc1 | 12.6 µM (active) | –
CN(C)CC1CCCCC1=O (configuration not stated) | 13 µM (active) | –
O=C(CCCn1c(=O)[nH]c2cc(Cl)ccc2c1=O)N1CCC2(CC1)OCCO2 | – | -6.95
c1cncc(CNCCc2c[nH]c3ccccc23)c1 | – | -6.22
O=C(Nc1ccc(Cl)cc1C(=O)c1ccccc1)c1cc(Cl)cc(Cl)c1 | – | -8.13
COc1ccc(-c2nc(CS(=O)CC(=O)N3CCC4(CC3)OCCO4)c(C)o2)cc1 (configuration not stated) | – | 2.45
C[C@]12CCC3C(CC[C@H]4C[C@@H](O)CC[C@]34C)C1CC[C@@H]2O (some centres not stated) | – | 4.7
CC(=NCC1CCCO1)c1c(O)n(-c2ccccc2)c(=O)[nH]c1=O (configuration not stated) | – | -17.7

Compound | Potency | activity change, negative = growth inhibition [%]
CCOC(=O)C(O)(c1ccc(N=Cc2ccccc2O)c(C)c1)C(F)(F)F (configuration not stated) | – | 26.3
COc1cccc(OC)c1C(=O)NC(=S)N1C[C@H]2C[C@H](C1)c1cccc(=O)n1C2 | – | 0.63
N=c1ccccn1Cc1ccccc1 | – | -7.46
Cc1ccc2c(c1)C1CN(C)CCC1N2C(=O)Cn1nnc(-c2ccccc2F)n1 (configuration not stated) | – | -3.75
C/C(CCc1c[nH]c2ccccc12)=N\O | – | -14.6
COc1ccc(CNC(=O)c2cc3c(-c4ccccc4F)nn(C)c3s2)c(OC)c1 | 6.51 µM (active) | –
CCOP(=O)(OCC)C(NC(=O)c1ccc(OC)cc1)C(Cl)(Cl)Cl (configuration not stated) | – | -5.09
COC(=O)C1=C(c2cccc(OCc3ccccc3)c2)C[C@@H]2CC[C@H]1N2C(=O)NNCc1ccccc1 | 10.3 µM (active) | –
CN1CCC(N(C)Cc2cccnc2)CC1 | – | -2.53
Cc1cccc(-n2c(O)c(/C=N/N3CCOCC3)c(=O)[nH]c2=S)c1 | inactive | –
CC(=CCOc1ccc2ccc(=O)oc2c1)C1=CC(=O)C(C)(C)O1 | 3.26 µM (active) | –
CCCCC(=O)N/N=C/c1c(O)n(CC)c(=S)n(CC)c1=O | 10.3 µM (active) | –
N#Cc1c(Cl)c(Cl)c(Cl)c(C#N)c1Cl | 25.1 nM (active) and 517 nM (active) | –
C=CC12CN(C)[C@@H]3C4CO[C@H](C[C@H]41)[C@]1(C(=O)Nc4ccccc41)[C@@H]32 (some centres not stated) | – | -0.165
C[C@@H]1C[C@@H]2O[C@H]2/C=C\C=C\C(=O)Cc2c(Cl)c(O)cc(O)c2C(=O)O1 | 0.164 µM (active) | –
COC(=O)C1=C(c2ccc(F)cc2F)C[C@@H]2CC[C@H]1N2C(=O)NC1CC1 | – | -26.6
Cc1ccc(C2CN(C)CC2C(=O)c2ccc(F)cc2)cc1 (configuration not stated) | – | -12.1
CC(=O)OC1C2(CC3N4C(=O)C5(CO)SSC4(CC31O)C(=O)N5C)OC(C)C(C)(C)C2=O (configuration not stated) | 0.164 µM (active) | –
CN(C)S(=O)(=O)c1cc(C(=O)N2CCC(C(=O)O)(c3ccccc3)CC2)ccc1Cl | – | -3.11
CC[N+](C)(CC)CCC[n+]1c(-c2ccccc2)c2cc(N)ccc2c2ccc(N)cc21 | 2.58 µM (active) | –
COC(=O)C1=C(c2ccc(Cl)c(C(F)(F)F)c2)C[C@@H]2CC[C@H]1N2C(=O)NC(C)C | 20.6 µM (active) | –
CCC(=NCCCO)c1c(O)n(-c2ccc(OC)cc2)c(=O)[nH]c1=O | – | -12.9
O=C1CC(=O)N(Cc2ccccc2)C(=O)N1CCCCCCN1C(=O)CC(=O)N(Cc2ccccc2)C1=O | – | 2.08
